The text below walks through data of PubChem BioAssay (Tox21).

Records with an inconclusive call do not appear. Active and inactive are the calls of the source. Unless noted, calls follow the shape of the dose curve; as a rule, active = well fitted curve in the direction sought with a large enough effect in the repeat runs; inconclusive = weak or mixed curves; inactive = no such curve, though single readings can be large; an effect the other way counts as inactive or inconclusive.

Experiment [1] in a line: qHTS assay to identify small molecule antagonists of the sonic hedgehog signaling (Shh) pathway (AID 1259369; calls by dose curve; also: nearly all actives have a fitted effect of over 45% in size; also: potency is read from the fitted curve at half-maximal effect). Summed up: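 NIH/3T3 stable Gli1-Luc clone, 2,000 cells/well, 4hr settle; cpd + conditioned medium 24hr; Luc reagent 30min RT; luminescence.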
In general terms: qHTS replaces the single test concentration by a dilution series.

Experiment [2] addresses Estrogen receptor beta (Homo sapiens) (UniProt Q92731). Briefly: qHTS assay to identify small molecule agonists of the estrogen receptor beta (ER-beta) signaling pathway (AID 1259377; active = well fitted activation curve with a large enough effect in the signal ratio in the repeat runs, not every such curve was filed as active; the % refers to the signal ratio). Summed up: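 Agonist mode cell assay in GripTite HEK293T cells expressing an ER-beta fusion that drives beta-lactamase from an Upstream Activator Sequence; 16 hr compound exposure at 37C, then 2 h LiveBLAzer B/G FRET substrate at room temperature, fluorescence read-out.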

Experiment [3] has the same target. Put plainly: qHTS assay to identify small molecule antagonists of the estrogen receptor beta (ER-beta) signaling pathway (AID 1259378; active = well fitted inhibition curve with a large enough effect in the signal ratio in the repeat runs, not every such curve was filed as active; the % refers to the signal ratio). In a few lines:
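ER-beta-UAS-bla HEK293T cells in 2% charcoal-stripped FBS medium treated with compound plus 1nM final 17-beta-estradiol for 16 hr at 37C. Beta-lactamase reporter read by FRET substrate fluorescence after 2 hours at room temperature.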

Experiment [4] can be described thus: qHTS assay to identify small molecule agonists of the androgen receptor (AR) signaling pathway in the presence of an antagonist - cell viability counter screen (AID 1259379). Also: nearly all actives have a fitted effect of over 25% in size. Also: potency is read from the fitted curve at half-maximal effect. In a few lines:
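MDA-kb2 viability measured by CellTiter-Fluor fluorescence in the same wells as the luciferase signal; nilutamide 3.0uM final; 15-point compound titration; 16 hr at 37C.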

Experiment [5] is described as follows: qHTS assay to identify small molecule agonists of the estrogen receptor beta (ER-beta) signaling pathway - cell viability counter screen (AID 1259380). Also: nearly all actives have a fitted effect of over 30% in size. Also: potency is read from the fitted curve at half-maximal effect. Summed up:
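Measured: luminescence from CellTiter-Glo after 30 min at room temperature, added to wells already read for the LiveBLAzer FRET reporter (2 hr substrate); ER-beta-UAS-bla HEK293T cells had 16 hr compound treatment at 37C, 5% CO2.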

Experiment [6] has as its target Androgen receptor (Homo sapiens) (UniProt P10275). Briefly: qHTS assay to identify small molecule agonists of the androgen receptor (AR) signaling pathway in the presence of an antagonist (AID 1259381; calls by dose curve; also: nearly all actives have a fitted effect of over 15% in size). In a few lines:
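Luminescent ONE-Glo read, 30min at room temperature, follows 16hr compound exposure (15 concentrations) of MDA-kb2 cells at 37C, 0% CO2, with nilutamide added at 3.0uM final.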

A short description of experiment [7]: qHTS assay to identify small molecule antagonists of the estrogen receptor beta (ER-beta) signaling pathway - cell viability counter screen (AID 1259382). Also: nearly all actives have a fitted effect of over 55% in size. Also: potency is read from the fitted curve at half-maximal effect. Summed up: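 Readout: luminescence, CellTiter-Glo, same wells as bla assay. System: ER-beta-UAS-bla GripTite HEK293T, 2% charcoal-stripped FBS. Exposure: compounds plus 1nM 17-beta-estradiol, 16 hr, 37C.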

For experiment [8], the target named is Estrogen receptor (Homo sapiens) (UniProt P03372). Briefly: qHTS assay to identify small molecule agonists of the estrogen receptor alpha (ER-alpha) signaling pathway in the presence of an antagonist (AID 1259383; calls by dose curve; also: top concentration of the series differs between compounds; nearly all actives have a fitted effect of over 15% in size). In a few lines:
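Quantitative HTS confirmation: compounds titrated at 15 concentrations onto estrogen-deprived VM7Luc4E2 cells carrying a four-ERE luciferase construct, with ICI-182,780 present at 10.0nM final. Signal is luminescence after 22hr exposure.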

Experiment [9] has as its target Thyrotropin receptor (Homo sapiens) (UniProt P16473). Briefly: qHTS assay to identify small molecule antagonists of the thyroid stimulating hormone receptor (TSHR) signaling pathway (AID 1259385; calls by dose curve; also: nearly all actives have a fitted effect of over 20% in size). In a few lines: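 TSHR-HEK293 cells (800/well) plated 18 h, then compounds with Ro20-1724 and TSH at 1.5 ng/mL final, 30 min at room temperature. cAMP quantified by HTRF (cAMP-d2/anti-cAMP-cryptate, 1 h); 15 concentrations in triplicate.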

Experiment [10] can be described thus: qHTS assay to identify small molecule agonists of the estrogen receptor alpha (ER-alpha) signaling pathway in the presence of an antagonist - cell viability counter screen (AID 1259386).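 Also: cells exposed to compounds for 22 h at 37 °C before the viability read; nearly all actives have a fitted effect of over 30% in size.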 Also: potency is read from the fitted curve at half-maximal effect. Summed up: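 The test measures whether compounds kill ER-alpha reporter cells (VM7Luc4E2) under antagonist co-treatment (ICI-182,780, 10.0nM). Fluorescence from CellTiter-Fluor is read after a 22hr exposure.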

Experiment [11] addresses Progesterone receptor (Homo sapiens) (UniProt P06401). Put plainly: qHTS assay to identify small molecule agonists of the progesterone receptor (PR) signaling pathway (AID 1346784; calls by dose curve; also: nearly all actives have a fitted effect of over 30% in size). Summed up: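 Cells (PR-UAS-bla HEK 293T, GripTite) were plated in assay medium containing 2% charcoal-stripped FBS and incubated 6 hr. Test compounds in DMSO were added for 16 hr at 37C. FRET substrate was then loaded for 2 hr at room temperature before fluorescence reading.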

Experiment [12] shares this target. Briefly: qHTS assay to identify small molecule antagonists of the progesterone receptor (PR) signaling pathway (AID 1346795; active = well fitted inhibition curve with a large enough effect in the signal ratio in the repeat runs, not every such curve was filed as active; the % refers to the signal ratio; also: potency is read from the fitted curve at half-maximal effect). Summed up: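 Antagonist mode: compounds tested against 1 nM (final) promegestone stimulation in HEK293T cells expressing PR-UAS-bla reporter, 16 hr at 37C, 5% CO2; beta-lactamase activity detected via B/G FRET substrate after 2 hr at room temperature.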

Experiment [13] in a line: qHTS assay to identify small molecule antagonists of the progesterone receptor (PR) signaling pathway - cell viability counter screen (AID 1346798). Also: series mostly up to about 92 µM; nearly all actives have a fitted effect of over 50% in size. In a few lines: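 Counter screen for cytotoxicity: viability of PR-UAS-bla HEK293T cells was measured with CellTiter-Glo luminescence following 16 hr compound exposure in the presence of R5020.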
Experiment [14] in a line: qHTS assay to identify small molecule agonists of the progesterone receptor (PR) signaling pathway - cell viability counter screen (AID 1346799; calls by dose curve; also: nearly all actives have a fitted effect of over 45% in size). Summed up: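 Cells (PR-UAS-bla HEK293T) are plated at 3,000/well in 2% charcoal-stripped FBS medium, rested 6 hr, dosed and incubated 16 hr at 37C. CellTiter-Glo is then added and luminescence measured after 30 min at room temperature.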

A short description of experiment [15]: qHTS assay to identify small molecule antagonists of the TGF-beta/Smad signaling pathway - cell viability counter screen (AID 1346824). Also: nearly all actives have a fitted effect of over 50% in size. In a few lines: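 SBE-bla HEK 293T cells, incubated overnight, then compound plus 0.25 ng/mL TGF-beta1 (stock added) for 5 hr at 37 C. Viability was read in the same wells by CellTiter-Glo luminescence after 30 min at room temperature.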

A short description of experiment [16]: qHTS assay to identify small molecule agonists of the TGF-beta/Smad signaling pathway - cell viability counter screen (AID 1346829). Also: top concentration of the series differs between compounds; nearly all actives have a fitted effect of over 45% in size. Summed up:
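Compound-treated SBE-bla HEK 293T cells (5 hr, 37 C) were assessed for viability with CellTiter-Glo in parallel with the reporter read.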

Experiment [17] is described as follows: qHTS assay to identify small molecule agonists of the TGF-beta/Smad signaling pathway (AID 1346859; active = well fitted activation curve with a large enough effect in the signal ratio in the repeat runs, not every such curve was filed as active; the % refers to the signal ratio; also: series mostly up to about 77 µM). Summed up:
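Reporter line: HEK 293T with stably integrated SBE-controlled beta-lactamase. Compound exposure lasts 5 hr at 37 C and 5% CO2; substrate loading follows for 2 hr at room temperature, with emission read at 460 and 530 nm.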

The target in experiment [18] is Thyrotropin-releasing hormone receptor (Homo sapiens) (UniProt P34981). Put plainly: qHTS assay to identify small molecule antagonists of the thyrotropin-releasing hormone receptor (TRHR) signaling pathway (AID 1346877; active = well fitted inhibition curve with a large enough effect in the repeat runs, not every such curve was filed as active; also: series mostly up to about 51 µM). In a few lines: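 Overnight-plated (18 h, 37 °C) HEK293 cells expressing TRHR were dye-loaded 2 h, treated with compound, then stimulated with TRH at 1 nM final. Fluorescence intensity was captured every second for 3 min.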

Experiment [19] has the same target. Put plainly: qHTS assay to identify small molecule agonists of the thyrotropin-releasing hormone receptor (TRHR) signaling pathway (AID 1346891; calls by dose curve;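 also: HEK293 cells expressing TRHR with calcium dye readout; series mostly up to about 58 µM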). Summed up:
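Cells: TRHR-Hek293, seeded and incubated 18 h. Dye loading: 2 h at 37 °C. Compound added from DMSO stock by pin tool. Read-out: kinetic calcium fluorescence over 3 min.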

The nature of experiment [20]: qHTS assay to identify small molecule agonists or antagonists of the thyroid stimulating hormone receptor (TSHR) signaling pathway - wild type cell line counter screen (AID 1259384; calls by dose curve). Summed up:
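Wild-type Hek293 cells, 800/well, 18 h at 37C, then compound with Ro20-1724 for 30 min RT. cAMP by HTRF (cAMP-d2/anti-cAMP cryptate), 1 h RT, fluorescence read. 15 concentrations, triplicates.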

Thyrotropin-releasing hormone receptor (Homo sapiens), sequence (P34981 whole entry, looked up): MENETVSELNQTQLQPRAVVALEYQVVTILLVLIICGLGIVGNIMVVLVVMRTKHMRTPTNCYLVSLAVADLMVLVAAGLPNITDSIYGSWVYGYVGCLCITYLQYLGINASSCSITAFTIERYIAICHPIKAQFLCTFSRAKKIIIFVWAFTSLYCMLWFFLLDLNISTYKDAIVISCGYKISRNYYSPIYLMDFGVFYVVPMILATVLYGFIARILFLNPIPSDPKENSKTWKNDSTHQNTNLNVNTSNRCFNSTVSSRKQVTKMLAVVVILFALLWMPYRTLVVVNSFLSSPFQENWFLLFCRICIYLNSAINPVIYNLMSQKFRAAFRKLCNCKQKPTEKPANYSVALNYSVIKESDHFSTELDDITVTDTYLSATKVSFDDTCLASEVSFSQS
Estrogen receptor beta (Homo sapiens), sequence (Q92731 whole entry, looked up, the tested form may be a part): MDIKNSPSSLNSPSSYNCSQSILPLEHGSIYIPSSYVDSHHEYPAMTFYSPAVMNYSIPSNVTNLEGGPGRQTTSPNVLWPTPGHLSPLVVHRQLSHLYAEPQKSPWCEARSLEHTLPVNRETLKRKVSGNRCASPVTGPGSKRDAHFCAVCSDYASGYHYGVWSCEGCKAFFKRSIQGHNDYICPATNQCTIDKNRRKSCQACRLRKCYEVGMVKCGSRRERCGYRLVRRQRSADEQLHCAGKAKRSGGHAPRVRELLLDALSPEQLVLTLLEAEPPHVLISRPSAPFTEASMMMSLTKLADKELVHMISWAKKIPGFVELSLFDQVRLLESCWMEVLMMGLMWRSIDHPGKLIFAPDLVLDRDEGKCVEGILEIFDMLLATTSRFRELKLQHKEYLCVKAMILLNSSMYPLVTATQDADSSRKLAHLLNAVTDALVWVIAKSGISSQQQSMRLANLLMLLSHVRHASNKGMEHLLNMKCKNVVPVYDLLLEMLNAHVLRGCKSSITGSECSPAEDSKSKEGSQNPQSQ
Progesterone receptor (Homo sapiens), sequence (P06401 whole entry, looked up): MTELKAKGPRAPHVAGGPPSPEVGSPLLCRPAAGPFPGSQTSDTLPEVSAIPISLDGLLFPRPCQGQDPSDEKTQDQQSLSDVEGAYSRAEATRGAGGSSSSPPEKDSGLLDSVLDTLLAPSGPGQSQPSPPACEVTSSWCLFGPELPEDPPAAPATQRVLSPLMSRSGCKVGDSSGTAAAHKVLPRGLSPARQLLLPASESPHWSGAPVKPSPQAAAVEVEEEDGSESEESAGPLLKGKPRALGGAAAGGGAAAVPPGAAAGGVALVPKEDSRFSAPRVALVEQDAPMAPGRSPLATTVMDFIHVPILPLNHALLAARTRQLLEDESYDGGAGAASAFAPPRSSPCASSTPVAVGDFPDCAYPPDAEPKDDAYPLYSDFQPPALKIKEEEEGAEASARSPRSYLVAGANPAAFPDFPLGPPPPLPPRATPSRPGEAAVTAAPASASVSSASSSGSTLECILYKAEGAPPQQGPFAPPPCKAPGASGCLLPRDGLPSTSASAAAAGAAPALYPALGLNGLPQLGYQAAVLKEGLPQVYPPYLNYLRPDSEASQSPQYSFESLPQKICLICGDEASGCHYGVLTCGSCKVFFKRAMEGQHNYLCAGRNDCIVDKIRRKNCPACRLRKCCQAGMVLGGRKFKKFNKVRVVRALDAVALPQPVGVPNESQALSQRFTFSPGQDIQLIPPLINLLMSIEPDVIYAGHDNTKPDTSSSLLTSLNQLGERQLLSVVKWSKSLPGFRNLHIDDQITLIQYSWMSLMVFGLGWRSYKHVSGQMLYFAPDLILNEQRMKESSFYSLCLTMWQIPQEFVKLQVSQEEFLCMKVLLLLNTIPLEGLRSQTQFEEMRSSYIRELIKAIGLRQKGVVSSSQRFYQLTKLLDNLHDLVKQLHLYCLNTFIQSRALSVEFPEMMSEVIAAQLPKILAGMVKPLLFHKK
Estrogen receptor (Homo sapiens), sequence (P03372 whole entry, looked up): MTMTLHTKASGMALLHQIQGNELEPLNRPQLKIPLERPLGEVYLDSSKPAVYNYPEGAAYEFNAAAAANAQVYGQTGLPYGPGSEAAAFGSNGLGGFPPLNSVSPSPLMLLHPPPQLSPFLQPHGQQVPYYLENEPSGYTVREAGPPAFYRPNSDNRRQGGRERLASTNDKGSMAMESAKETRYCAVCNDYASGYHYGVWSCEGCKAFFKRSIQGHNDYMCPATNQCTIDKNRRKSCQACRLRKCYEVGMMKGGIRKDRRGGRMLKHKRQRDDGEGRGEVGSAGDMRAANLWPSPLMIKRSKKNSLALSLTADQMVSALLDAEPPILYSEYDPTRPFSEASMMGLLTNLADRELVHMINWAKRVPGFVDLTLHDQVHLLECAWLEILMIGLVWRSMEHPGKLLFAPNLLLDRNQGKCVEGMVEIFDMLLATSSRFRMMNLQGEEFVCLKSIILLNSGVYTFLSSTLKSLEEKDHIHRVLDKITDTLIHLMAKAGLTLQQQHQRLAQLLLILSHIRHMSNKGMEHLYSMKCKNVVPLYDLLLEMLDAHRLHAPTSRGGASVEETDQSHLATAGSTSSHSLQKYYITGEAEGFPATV
Thyrotropin receptor (Homo sapiens), sequence (P16473 whole entry, looked up): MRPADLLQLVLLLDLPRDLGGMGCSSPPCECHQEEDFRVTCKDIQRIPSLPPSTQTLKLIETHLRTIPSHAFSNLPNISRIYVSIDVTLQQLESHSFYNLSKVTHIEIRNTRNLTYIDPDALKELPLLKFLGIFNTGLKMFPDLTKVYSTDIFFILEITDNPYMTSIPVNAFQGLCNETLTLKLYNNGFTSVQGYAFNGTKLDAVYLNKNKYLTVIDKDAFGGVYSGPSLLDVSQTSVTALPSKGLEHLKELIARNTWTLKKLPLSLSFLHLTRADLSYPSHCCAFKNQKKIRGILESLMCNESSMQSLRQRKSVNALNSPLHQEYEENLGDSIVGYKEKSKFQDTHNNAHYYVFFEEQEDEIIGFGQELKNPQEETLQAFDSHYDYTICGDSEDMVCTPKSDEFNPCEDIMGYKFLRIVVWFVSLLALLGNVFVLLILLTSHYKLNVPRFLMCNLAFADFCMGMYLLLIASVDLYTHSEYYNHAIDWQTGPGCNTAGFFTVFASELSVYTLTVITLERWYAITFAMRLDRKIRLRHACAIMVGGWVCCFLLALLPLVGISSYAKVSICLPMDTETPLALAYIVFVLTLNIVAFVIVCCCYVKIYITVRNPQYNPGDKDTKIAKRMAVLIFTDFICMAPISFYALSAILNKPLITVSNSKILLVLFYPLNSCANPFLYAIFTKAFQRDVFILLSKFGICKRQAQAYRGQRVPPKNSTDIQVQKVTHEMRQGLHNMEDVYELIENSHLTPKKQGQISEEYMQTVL
Androgen receptor (Homo sapiens), sequence (P10275 whole entry, looked up): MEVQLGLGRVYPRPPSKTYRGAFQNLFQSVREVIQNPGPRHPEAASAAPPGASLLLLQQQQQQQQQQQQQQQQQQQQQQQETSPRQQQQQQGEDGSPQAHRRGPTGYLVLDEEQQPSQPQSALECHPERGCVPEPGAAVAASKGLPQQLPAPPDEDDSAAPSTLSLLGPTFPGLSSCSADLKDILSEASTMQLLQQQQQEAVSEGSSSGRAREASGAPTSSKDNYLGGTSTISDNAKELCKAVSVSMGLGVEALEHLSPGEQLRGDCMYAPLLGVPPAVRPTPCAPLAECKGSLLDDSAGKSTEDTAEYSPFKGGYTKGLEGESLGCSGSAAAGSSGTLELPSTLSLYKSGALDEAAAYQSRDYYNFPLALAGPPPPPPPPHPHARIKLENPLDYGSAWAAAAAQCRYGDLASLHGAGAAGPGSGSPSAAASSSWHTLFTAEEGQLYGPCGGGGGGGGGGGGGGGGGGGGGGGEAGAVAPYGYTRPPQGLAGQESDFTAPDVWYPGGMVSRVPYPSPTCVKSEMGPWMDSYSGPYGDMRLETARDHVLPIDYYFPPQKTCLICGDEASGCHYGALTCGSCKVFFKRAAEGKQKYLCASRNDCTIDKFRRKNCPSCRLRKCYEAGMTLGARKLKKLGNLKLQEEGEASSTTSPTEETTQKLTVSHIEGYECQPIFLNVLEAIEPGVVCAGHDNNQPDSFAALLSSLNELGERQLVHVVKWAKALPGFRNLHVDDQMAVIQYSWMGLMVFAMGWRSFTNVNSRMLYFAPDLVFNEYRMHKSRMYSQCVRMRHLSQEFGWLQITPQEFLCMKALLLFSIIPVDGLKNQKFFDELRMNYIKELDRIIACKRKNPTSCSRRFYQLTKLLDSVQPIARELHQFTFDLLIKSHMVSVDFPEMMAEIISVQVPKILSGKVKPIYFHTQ

`CCCCCCC(C)(C)C(=O)O`: the Potency result in experiment [1], in experiment [2], in experiment [3], in experiment [4], in experiment [5] and in [6] was “inactive” each time. Besides, the Potency result in experiment [7], in experiment [8], in experiment [9], in experiment [10], in experiment [11] and in [12] was “inactive” in each case. Besides, the Potency result in experiment [13], in experiment [14], in experiment [15], in experiment [16], in experiment [17] and in experiment [19] was “inactive” each time. The outcome in [18] was inactive.

Consider `NNC(=O)CP(=O)(c1ccccc1)c1ccccc1`, for which the Potency entry in [1], in experiment [2], in experiment [3], in experiment [4], in [7] and in [10] was “inactive” each time. Further, the Potency result in [11], in [12], in experiment [13], in experiment [14], in experiment [15] and in [16] was “inactive” throughout. The Potency result in experiment [17] and in experiment [19] was “inactive” throughout. Also, in experiment [18], the call was inactive.

Turning to `FC(F)(F)c1ccccc1Cl`, the Potency entry in [1], in [2], in experiment [4], in experiment [5], in experiment [7] and in experiment [8] was “inactive” each time. For the same compound, the Potency entry in experiment [10], in experiment [11], in [12], in experiment [13], in [14] and in experiment [15] was “inactive” in each case. In addition, the Potency entry in [16], in experiment [17] and in experiment [19] was “inactive” each time. For the same compound, the compound was called inactive in [18].

With `Nc1nnc(-c2ccc([N+](=O)[O-])o2)o1`, the Potency result in experiment [1], in [2], in experiment [7], in experiment [8], in experiment [9] and in [11] was “inactive” in each case. In addition, the Potency entry in experiment [15], in experiment [16] and in experiment [17] was “inactive” throughout. Also, the Potency in experiment [4] is 54.5 µM (active); in experiment [10], 61.1 µM (active). In experiment [20], the outcome was inactive.

With `O=C(O)CCC(=O)C(=O)O`, the Potency result in experiment [1], in experiment [2], in [4], in [5], in [7] and in [8] was “inactive” throughout. The Potency entry in [9], in experiment [10], in experiment [11], in [12], in experiment [13] and in [15] was “inactive” throughout. Besides, the Potency result in experiment [16] and in experiment [17] was “inactive” throughout.

Regarding `CN1C(C(=O)Nc2ccccn2)=C(O)c2sccc2S1(=O)=O`, the Potency entry in experiment [1], in [2], in experiment [4], in experiment [5], in [7] and in experiment [8] was “inactive” throughout. Also, the Potency result in experiment [11], in experiment [12], in experiment [13], in [14], in experiment [15] and in experiment [16] was “inactive” in each case. The Potency entry in experiment [17] and in [19] was “inactive” throughout. Also, the compound was called inactive in experiment [18].

As to `CC1=C(CC=O)C(C)(C)CCC1`, the Potency entry in [1], in [2], in [4], in experiment [5], in experiment [7] and in experiment [9] was “inactive” throughout. The Potency result in experiment [10], in [11], in experiment [12], in [13], in [14] and in [15] was “inactive” throughout. Besides, the Potency entry in experiment [17] and in experiment [19] was “inactive” each time. Besides, the compound was called inactive in experiment [20] and in experiment [18].

As for `CC1(CN2CCC(n3c(=O)[nH]c4ccccc43)CC2)OCc2ccccc2-n2cccc21` (stereo unspecified), the Potency in [1] was 23.7 µM (active); in [4], 29.8 µM (active); in [5], 23.7 µM (active); in [7], 29.8 µM (active). The Potency entry in experiment [2], in [8], in experiment [9], in experiment [10], in [15] and in experiment [16] was “inactive” in each case. Moreover, the Potency entry in [17] was “inactive”. The compound was called inactive in experiment [20].

On to `CCCCCCCCOc1ccc(C(=O)O)cc1`, for which the Potency entry in experiment [1], in experiment [2], in experiment [4], in experiment [7], in [9] and in [10] was “inactive” each time. Besides, the Potency result in experiment [11], in [15], in experiment [17] and in experiment [19] was “inactive” each time. For the same compound, the outcome in experiment [20] and in experiment [18] was inactive. Further, the Potency in [12] was 48 µM (active).

Consider `CCC1(CO)COCOC1`, for which the Potency entry in experiment [1], in [2], in experiment [4], in experiment [5], in [7] and in experiment [8] was “inactive” each time. Moreover, the Potency result in [9], in experiment [10], in [11], in experiment [14], in experiment [15] and in experiment [17] was “inactive” each time. Moreover, the Potency entry in experiment [19] was “inactive”. Moreover, the compound was called inactive in experiment [18].
